Screening results as filed in PubChem BioAssay.
Tgondii IFNg – blocks Toxoplasma gondii growth in the presence of IFN-gamma; Toxoplasma gondii growth in IFN-gamma-treated host cells; stronger effect = lower value; activity change, negative = inhibition, % (test concentration not listed); 69,000 compounds, 3.8% hits; AID 1259416; in the data active = activity change below about -70%, passing the limit was not always enough;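 note: host cells are HeLa cells infected with Toxoplasma gondii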
Active calls of the source: *. This excerpt belongs to a sample that is enriched for hits.

SMILES | Tgondii IFNg
O=C(c1ccc2ccccc2n1)N1CCC(O)(CN2CCCCC2c2cccnc2)CC1 (stereo not given) | 11
C[C@H]1[C@H](C)CC[C@]2(C(=O)O)CC[C@]3(C)C(=CCC4[C@@]5(C)C[C@@H](O)[C@H](O)[C@@](C)(CO)C5[C@H](O)C[C@]43C)[C@H]12 (stereo not given in full) | -28
Cn1cc(C[C@@H]2[C@H](NS(C)(=O)=O)CCN2C2CCOCC2)cn1 | -6
COCC1CN(C(=O)COc2ccccc2C)Cc2cncn2C1 (stereo not given) | -8
COCCO[C@@H]1CCN(S(=O)(=O)C2CC2)[C@H]1Cc1cnn(C)c1 | 7
N#Cc1nc(-c2ccc(C(F)(F)F)cc2)oc1N | -96*
c1ccc2c(NC3=NCCCCS3)cccc2c1 | -15
Cc1cn2c(=O)c(C(=O)Nc3ccc(OCCN4CCCCC4)cc3)cnc2s1 | 3
CN(CCCc1cnn(C)c1)Cc1cc2ccc(F)cc2[nH]c1=O | -7
OCc1cc2ccccc2nc1-c1cccc2[nH]ccc12 | 81
CC(C)CCN1C[C@H]2[C@H](C(=O)Nc3ccccc3)CCS(=O)(=O)[C@H]2C1 | -94*
Cc1cc(C)c(S(=O)(=O)N2CCc3nc(-c4ccccc4)sc3C2)c(C)c1 | -6
Cc1nc(C2CCCN(C(=O)C3CCC3)C2)ncc1C(=O)N1CCOCC1 (stereo not given) | -6
C=C1SC(Nc2c(C)cccc2C)=NC12CCCCC2 | -81*
O=C(NCCNc1ccc(Cl)cc1[N+](=O)[O-])c1cccnc1 | -5
CCO[C@H]1CN(C(=O)N2CCCC2)[C@H]2CCCO[C@@H]12 | -96*
CC(C)CCN1C[C@H]2[C@@H](C(=O)NCc3ccccc3)CCS(=O)(=O)[C@H]2C1 | 5
COc1ccccc1C(=O)N1CCC2(CC1)Nc1ccc(Cl)cc1-n1cccc12 | 62
CC(Oc1ccccc1F)C(=O)N1CCN(C)CC1c1ccccc1 (stereo not given) | 16
O=C(NCC(c1cccnc1)N1CCOCC1)c1c(O)cccc1O (stereo not given) | 8
COc1cccc([C@@H]2CCCN(Cc3cc4n(n3)CCCNC4)C2)c1 | -26
COc1ccccc1N1CCN(C(C)=O)C(Cc2ccccc2Br)C1=O (stereo not given) | 4
CC(C)c1nccn1-c1ccc(-c2ccn[nH]2)cc1 | 4
Cc1cccc(C(=O)N2CCC[C@@]3(C(=O)N4CCOCC4)CN(c4ccccn4)C[C@H]3C2)c1 | -22
Cc1ccc(-c2nc(Cn3nnc(C(=O)Nc4ccccc4C)c3C)c(C)o2)cc1 | -88*
SMILES | Tgondii IFNg
CC1=C(C(=O)Nc2ccc(Cl)c(Cl)c2)C2(CCN(Cc3ccccc3)CC2)OC1=O | -93*
COc1ccc(S(=O)(=O)N2CCC3(CC2)Nc2ccccc2-n2cccc23)cc1Cl | 22
CN(C)C(=O)[C@H]1C[C@@H]2OCC[C@@H]2N(CCOCc2ccccc2)C1 | -13
O=C(Cc1ccc(F)cc1)N1CC[C@H]2[C@@H]1CCN2c1ncccn1 | 29
CC(=O)c1ccc(N2CCOCC2)c(-c2ccc(S(C)(=O)=O)cc2)c1 | 44
COc1ccccc1N(Cc1nc(-c2cccc(C)c2)oc1C)S(=O)(=O)c1ccccc1C | -49
Cc1ccc(C2(O)CCN(C(=O)CCC(=O)N3CCCCCC3)CC2)nc1 | -2
COc1ccc(-c2ccc([C@H]3[C@@H](C#N)N(C(=O)NC(C)C)[C@H]3CO)cc2)cc1 | -76*
Cc1nc2n(Cc3ccccc3)c3ccccc3n2c1C(=S)Nc1ccccc1 | -114*
CCCc1sc(Nc2ccc(C(=O)OC)cc2)nc1-c1ccccc1 | 91
O=c1c(Nc2ccccc2)c(Nc2ccccc2)c1=O | -82*
CCCN1C(=O)CCc2cc(NS(=O)(=O)c3ccc(Cl)c(Cl)c3)ccc21 | -52
Cc1ccc(-c2ccc(=O)[nH]n2)cc1-n1cnnc1 | 8
CS(=O)(=O)c1ccc(C(=O)Nc2cnc3n2CCCC3)cc1 | -10
Cc1oc(-c2cccc(Cl)c2)nc1CSc1nc2c(=O)[nH]cnc2n1-c1ccccc1 | -84*
Cc1cc(F)ccc1NS(=O)(=O)c1cc2c3c(c1)CCN3C(=O)CC2 | -45
Cn1ccnc1-c1nc(NCc2ccccn2)ncc1-c1cccc(Cl)c1 | -25
CCN1c2cc(C)ccc2-n2cccc2C12CCN(C(=O)Nc1ccc(OC)c(OC)c1)CC2 | -31
CC1(C)C2CC[C@]3(C)[C@H](C(=O)C=C4[C@@H]5C[C@@](C)(C(=O)O)CC[C@]5(C)CC[C@]43C)[C@@]2(C)CC[C@@H]1OC(=O)CCC(=O)O (stereo not given in full) | 18
CCS(=O)(=O)Nc1cc2c3c(n(S(=O)(=O)CC)c2cc1C)CCCC3=O | -23
c1ccc(-c2cn3c4ccccc4nc3n2CCCN2CCOCC2)cc1 | -17
Cc1ccc(NC(=O)Cn2c(=O)cc(C(=O)N3CCc4ccccc4C3)c3ccccc32)cc1 | -28
FC(F)(F)CCc1ccnc(NCc2ccc3c(c2)OCO3)n1 | -5
COc1ccccc1-c1cc2c(=O)n(Cc3nc(-c4cccc(OC)c4OC)oc3C)ccn2n1 | -19
CC1CCCCN1C(=O)c1ccn(-c2ccc3ccccn23)n1 (stereo not given) | -20
SMILES | Tgondii IFNg
Cc1cnn(Cc2nc(-c3ccc(NC(=O)CCc4ccccc4)cc3)oc2C)c1 | -84*
O=C(c1cn2cccnc2n1)N1CCOC(C(F)(F)F)C1 (stereo not given) | 0
CNCc1nncn1-c1cccc2ccccc12 | -51
COc1ccc(S(=O)(=O)Nc2ccc3c(c2)C(=O)N([C@@H](C)CO)C[C@H](C)[C@@H](CN(C)S(=O)(=O)c2ccc(Cl)cc2)OCCCC[C@@H](C)O3)cc1 | -113*
CN(C)CC(=O)NCCC1CCCCN1 (stereo not given) | -5
COc1ccc(-c2ccc(=O)[nH]n2)cc1 | -115*
COc1ccc(-c2cc(C(=O)Nc3ncc(-c4ccc(F)cc4)n3C)on2)cc1 | -3
COC(=O)Nc1nc2ccc(-c3n[nH]c(=O)c4ccccc34)cc2[nH]1 | -102*
O=C(CN1CCC(c2nc3ccccc3s2)CC1)N1CCN(C(=O)c2ccco2)CC1 | -34
Cc1nc(-c2cn(C(C)C)c3ncccc23)sc1C(=O)N1CCC2(CC1)OCCO2 | -67
CC(=O)c1ccc(-c2cccs2)s1 | -31
COCCC(=O)N1Cc2nccn2CC(COCc2cccnc2)C1 (stereo not given) | -2
CCOC(=O)C1CCC(CNC(=O)N2CCC3(CC2)Nc2cc(C)ccc2-n2cccc23)CC1 (stereo not given) | 186
N#Cc1cnn(-c2ncnc3c2cnn3-c2ccccc2)c1N | -93*
CCC(=O)Nc1cccc(C(=O)N2CCC[C@H]2CO)c1 | 5
Cc1ccc2cc(CN(Cc3nccn3C)C3CC3)c(=O)[nH]c2c1 | -5
